Test: Plasmodium falciparum growth inhibition, primary screen, strain 3D7, DAPI fluorescence, 100 nL (AID 1184);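 also: parasites grown inside human red blood cells in medium with human serum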
Settings: P. falciparum 3D7 growth, 3 d, higher = more signal

Q: For `CC(CCN1CCCCc2nc(C)c(C)cc21)=NOC[C@@H](O)[C@H]1O[C@@H]2OC(C)(C)O[C@@H]2[C@H]1O`, which z-score is on record?
A: Its z-score is 0.027.

Q: Which z-score does the source give for `CCCC[C@H]1CN2[C@@H](CC[C@@H](C)[C@@H]2c2ccc(Br)cc2)C(=O)O1` here?
A: Its z-score is -0.278.

Q: With `COC(=O)CC=C[C@@H](C)[C@@H](C=NOC[C@@H](O)COCc1ccco1)NS(=O)(=O)c1ccc(C)cc1` as the compound, how does the z-score read?
A: Its z-score is -0.546.

Q: For `O=C1CCCC=C1C(O)c1ccc([N+](=O)[O-])cc1` (stereo unspecified), which z-score is on record?
A: Its z-score is 0.938.

Q: For `C[C@@H]1CC[C@@H](C(=O)O)N[C@H]1c1cccc(N2CCOCC2)c1`, which z-score is on record?
A: The z-score was 0.818.

Q: Which z-score does the source give for `CC(C)=CCCC(C)=CCON=C1C[C@@H](O)[C@@H](O)[C@@H]2[C@@H]3C(=O)N(Cc4ccc5c(c4)OCO5)C(=O)[C@@H]3CC[C@@H]12` here?
A: Its z-score is -0.526.

Q: Which z-score does the source give for `CC(C)=NO[C@H](C)c1cn([C@@H]2COC[C@H]2O)nn1` here?
A: Its z-score is 0.672.

Q: Which z-score does the source give for `C[C@@H]1CC[C@H]2C(=O)O[C@@H](CN=[N+]=[N-])CN2[C@H]1c1ccc(Br)cc1` here?
A: The z-score was -1.72.

Q: With `COc1ccc(OC[C@@H]2CC3[C@@H](c4ccc(Br)cc4)[C@H](C)CC[C@H]3C(=O)O2)cc1` (stereo partly specified) as the compound, how does the z-score read?
A: Its z-score is 0.163.

Q: For `CC(=O)OC[C@H]1O[C@H](CC=NO[C@@H](C)c2cn([C@H](CO)Cc3ccccc3)nn2)C=C[C@@H]1OC(C)=O`, which z-score is on record?
A: Its z-score is -1.13.

Q: Which z-score does the source give for `CON=C(C)CCN1CCCc2nc(C)c(C)cc21` here?
A: The z-score was -0.18.

Q: With `O=C1[C@H]2[C@H]3[C@H](O)[C@H](O)CC(=NOC[C@@H](O)COCc4ccco4)[C@@H]3CC[C@H]2C(=O)N1C1CCCCC1` as the compound, how does the z-score read?
A: The z-score was 1.7.

Q: Which z-score does the source give for `CC(C)CN1CCc2nc(-c3ccccc3)c3c(c2C1)CO[C@@H](C)C3` here?
A: The z-score was -0.927.

Q: For `CO[C@@H](C1CCCCC1)[C@@H](C)[C@H](OCc1cccc(Br)c1)[C@@H](C)CO`, which z-score is on record?
A: The z-score was -0.254.

Q: For `CCCNC(=O)OC[C@H]1O[C@H](CCON=C[C@@H](NS(=O)(=O)c2ccc(C)cc2)[C@H](C)C=CCC(=O)OC)C=C[C@@H]1Oc1ccc(OC)cc1`, which z-score is on record?
A: Its z-score is -0.862.

Q: Which z-score does the source give for `CC(C)CON=C1C[C@@H](O)[C@@H](O)[C@@H]2[C@@H]3C(=O)N([C@@H](C)c4ccccc4)C(=O)[C@@H]3CC[C@@H]12` here?
A: The z-score was -0.274.

Q: With `CCOC(=O)CCN1C(=O)[C@H]2[C@H]3[C@H](O)[C@H](O)CC(=NO[C@@H]4O[C@H](CO)[C@@H](O)[C@H](O)[C@H]4O)[C@H]3CC[C@H]2C1=O` as the compound, how does the z-score read?
A: Its z-score is 0.209.

Q: For `CCN1C(C)=C(C(=O)OC)[C@@H](c2ccccc2)N2C(=O)[C@](O)(C(=O)OC)CC(C(C)=O)=C12`, which z-score is on record?
A: The z-score was 0.752.

Q: For `O=C1CCCC=C1C(O)COCc1ccccc1` (stereo unspecified), which z-score is on record?
A: The z-score was -0.674.

Q: Which z-score does the source give for `CCOC(=O)[C@H](Cc1ccccc1)NC(=O)CCC1CC(OC(=O)NCc2cccc3ccccc23)CC2(CCCC(COC(=O)NCCOc3ccccc3)O2)O1` (stereo partly specified) here?
A: Its z-score is -1.86.

Q: With `C[C@@H](c1ccccc1)N1C(=O)[C@H]2[C@H]3[C@H](O)[C@H](O)CC(=NNC(=O)OCc4ccccc4)[C@@H]3CC[C@H]2C1=O` as the compound, how does the z-score read?
A: Its z-score is 0.556.

Q: Which z-score does the source give for `CC(CCN1CCCc2nc(C)c(C)cc21)=NOC[C@@H](C)[C@H](OCc1ccccc1)C(C)C` here?
A: Its z-score is -0.342.

Q: For `CON=C(C)CCN1CCCCc2nc(C)c(C)cc21`, which z-score is on record?
A: The z-score was 1.06.

Q: For `CCCNC(=O)OC[C@H]1O[C@H](CCON=C2C[C@@H](O)[C@@H](O)[C@@H]3[C@@H]4C(=O)N(CC)C(=O)[C@@H]4CC[C@@H]23)C=C[C@@H]1Oc1ccc(OC)cc1`, which z-score is on record?
A: The z-score was 0.497.

Q: Which z-score does the source give for `CCOC(=O)[C@H](CC(C)C)NC(=O)CCC1CC(OC(=O)NCc2ccc3c(c2)OCO3)CC2(CCCC(COC(=O)NCCC(C)C)O2)O1` (stereo partly specified) here?
A: The z-score was -0.278.

Q: With `COC(=O)[C@H](C)NC(=O)CCC1CC(OC(=O)NCCc2ccc(F)cc2)CC2(CCCC(COC(=O)NCCc3ccccc3OC)O2)O1` (stereo partly specified) as the compound, how does the z-score read?
A: Its z-score is -1.26.

Q: With `CC(CCN1CCCc2nc(C)c(C)cc21)=NO[C@H](C)c1cn([C@@H]2COC[C@H]2O)nn1` as the compound, how does the z-score read?
A: The z-score was 0.612.

Q: With `CON=C1c2cc(OC)ccc2O[C@H](c2cccc(OC)c2)[C@H]1O` as the compound, how does the z-score read?
A: The z-score was 0.924.

Q: With `O=C1C2=CC[C@H]3C(=O)N(Cc4ccccc4)C(=O)[C@H]3[C@H]2[C@H](O)[C@@H]2O[C@H]12` as the compound, how does the z-score read?
A: Its z-score is -0.116.

Q: Which z-score does the source give for `COC(=O)[C@H](C)NC(=O)CCC1CC(OC(=O)NCCc2ccc(F)cc2)CC2(CCCC(COC(=O)NCCOc3ccccc3)O2)O1` (stereo partly specified) here?
A: The z-score was -1.84.

Q: Which z-score does the source give for `O=C1[C@H]2[C@H]3[C@H](O)[C@H](O)CC(=NOC[C@@H](O)COCc4ccco4)[C@@H]3CC[C@H]2C(=O)N1Cc1ccc2c(c1)OCO2` here?
A: Its z-score is 1.15.

Q: Which z-score does the source give for `CO[C@@H]1COC(=O)[C@@H]2CCCN2C(=O)[C@@H](C)COC(=O)CCC[C@H]1C` here?
A: Its z-score is 0.193.

Q: With `CCOC(=O)CCN1C(=O)[C@H]2[C@H]3[C@H](O)[C@H](O)CC(=NO[C@@H]4O[C@H](CO)[C@@H](O)[C@H](O)[C@H]4O)[C@@H]3CC[C@H]2C1=O` as the compound, how does the z-score read?
A: Its z-score is 0.434.

Q: For `CSCC[C@@H]1NC(=O)CC=C[C@@H](C)COC(=O)[C@H](C)COC1=O`, which z-score is on record?
A: The z-score was 0.461.

Q: With `C[C@@H](c1ccccc1)N1C(=O)[C@H]2[C@H]3[C@H](O)[C@H](O)CC(=NOCc4ccccc4)[C@@H]3CC[C@H]2C1=O` as the compound, how does the z-score read?
A: Its z-score is -1.49.

Q: For `CC[C@@H](c1ccccc1)n1c(=O)n2n(c1=O)[C@H]1[C@H](O)[C@@H]3O[C@@H]3C(=NOCc3ccccc3)[C@H]1CC2`, which z-score is on record?
A: Its z-score is -1.81.
